# The supplement of paper PMC10338343
# ± gives the standard deviation. In all, about 8,200 sequences were measured (“pre-steady-state target cleavage rate”: median about 0.024, highest 2% from about 1.3 on). For the sample, the highest values were picked, then their nearest neighbours and some sequences at random.
# System: MIWI (PIWIL1) piRISC loaded with L1MC piRNA (30 nt)
# Test: pre-steady-state target cleavage rate (min^-1); MIWI and MILI are mouse PIWI proteins and EfPiwi is from a freshwater sponge; tags in brackets are library labels; higher = faster piRNA-guided slicing of the target
# Conditions: guide: L1MC piRNA 5'p-UAACUAAAUACUAUGCAAGCUGUAGGUCCU
# Outline: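 A transcribed, DNA-blocked target RNA library (0.1 nM) and 1 nM active affinity-purified piRISC bearing one synthetic guide were incubated in HEPES–potassium acetate buffer at 33 °C for 0–8 or 0–960 min, either with or without 500 nM GTSF1 partner protein. Uncleaved targets were sequenced, normalised to depth and to weakly complementary targets, and pooled over three trials, with k3 capped at 0.0001 min^-1. The pre-steady-state cleavage rate was derived with a burst-and-steady-state fit.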
# [1] = auxiliary factor: 500 nM mouse GTSF1
# [2] = auxiliary factor: none (no GTSF1)
sequence,measurement,setting,value
UCCAACCUACAGCUUGCAUAGUAUUUAGUUA,pre-steady-state target cleavage rate,[1],1.05 ± 0.037
same,pre-steady-state target cleavage rate,[2],0.055 ± 0.0073
UGGACCUACAGCAUGCAUAGUAUUUAGUUA,pre-steady-state target cleavage rate,[1],1.38 ± 0.078
same,pre-steady-state target cleavage rate,[2],0.0549 ± 0.011
UCCACCUACUGCUUGCAUACUAUUUAGUUA,pre-steady-state target cleavage rate,[1],0.297 ± 0.026
same,pre-steady-state target cleavage rate,[2],0.0231 ± 0.0039
UCGACCUACAGGUUGCAUACUAUUUAGUUA,pre-steady-state target cleavage rate,[1],0.273 ± 0.018
same,pre-steady-state target cleavage rate,[2],0.0207 ± 0.004
AGGACCUACAGCUUGCAAAGUAUUUAGUUA,pre-steady-state target cleavage rate,[1],1.26 ± 0.053
same,pre-steady-state target cleavage rate,[2],0.0478 ± 0.0089
UCCUGCUACAGCUUGGAUAGUAUUUAGUUA,pre-steady-state target cleavage rate,[1],1.29 ± 0.12
same,pre-steady-state target cleavage rate,[2],0.0507 ± 0.0096
UCCUGGAUGUGCUUGCAUAGUAAUUAGUUA,pre-steady-state target cleavage rate,[1],0.0816 ± 0.011
same,pre-steady-state target cleavage rate,[2],0.0162 ± 0.0045
UCCUGGAUGUGCUUGGAUACUAUUUAGUUA,pre-steady-state target cleavage rate,[1],0.031 ± 0.011
same,pre-steady-state target cleavage rate,[2],0.0033 ± 0.0029
UCCUGGAUCUGCAUGCAUAGUAUUUAGUUA,pre-steady-state target cleavage rate,[1],0.204 ± 0.024
same,pre-steady-state target cleavage rate,[2],0.00439 ± 0.002
UCGACCUACCAGCUUGCAUAGUAUUUAGUUA,pre-steady-state target cleavage rate,[1],1.29 ± 0.064
same,pre-steady-state target cleavage rate,[2],0.0725 ± 0.016
UUGACCUACAGCUUGCAUAGUAUUUAGUUA,pre-steady-state target cleavage rate,[1],1.16 ± 0.061
same,pre-steady-state target cleavage rate,[2],0.0724 ± 0.012
UCGACCUACCGCUUGCAUAGUAUUUAGUUA,pre-steady-state target cleavage rate,[1],1.64 ± 0.069
same,pre-steady-state target cleavage rate,[2],0.0745 ± 0.015
AGGUGGUACAGCUUGCAUAGUAUUUAGAAA,pre-steady-state target cleavage rate,[1],0.19 ± 0.044
same,pre-steady-state target cleavage rate,[2],0.00559 ± 0.0016
UCCUGGUACAGCUUGCAUAGUAUUUUGAUA,pre-steady-state target cleavage rate,[1],0.166 ± 0.031
same,pre-steady-state target cleavage rate,[2],0.00994 ± 0.0034
UCCACCUACACCUUGCAUAGUUUUUAGUUA,pre-steady-state target cleavage rate,[1],0.249 ± 0.032
same,pre-steady-state target cleavage rate,[2],0.0171 ± 0.0033
UCCUGGAUGUCCUUGCAUAGUAUAUUGUUA,pre-steady-state target cleavage rate,[1],0.00947 ± 0.0039
UCCUGGAUGAGCUAGCAUAGUAUAUAGUUA,pre-steady-state target cleavage rate,[1],0.194 ± 0.031
same,pre-steady-state target cleavage rate,[2],0.00454 ± 0.0041
UCCACCUUCAGCUUGCAUAGUAUUUAGUAA,pre-steady-state target cleavage rate,[1],0.628 ± 0.038
same,pre-steady-state target cleavage rate,[2],0.0237 ± 0.0045
UCCUGGAACACCUUGGAUAGUAUUUAGUUA,pre-steady-state target cleavage rate,[1],0.286 ± 0.038
same,pre-steady-state target cleavage rate,[2],0.00651 ± 0.0022
UCCUGGUACAGGAAGCAUAGUAUUUAGUAA,pre-steady-state target cleavage rate,[1],0.0592 ± 0.011
UCCACCUACUCGUUGCAUAGUAUUUAGUAA,pre-steady-state target cleavage rate,[1],0.406 ± 0.031
same,pre-steady-state target cleavage rate,[2],0.00745 ± 0.0019
UGGACCUACAGCUUUGCAUAGUAUUUAGUUA,pre-steady-state target cleavage rate,[1],1.43 ± 0.11
same,pre-steady-state target cleavage rate,[2],0.0449 ± 0.011
UGGACCUACCGCUUGCAUAGUAUUUAGUUA,pre-steady-state target cleavage rate,[1],1.57 ± 0.11
same,pre-steady-state target cleavage rate,[2],0.0558 ± 0.0098
AGGACCUACACGAUGCAUAGUAUUUACAAA,pre-steady-state target cleavage rate,[1],0.19 ± 0.025
UCCACCAACAGCUUGCUUAGUAUUUAGUUA,pre-steady-state target cleavage rate,[1],1.31 ± 0.061
same,pre-steady-state target cleavage rate,[2],0.026 ± 0.0061
UCGACCAACAGCUUGCUUAGUAUUUAGUUA,pre-steady-state target cleavage rate,[1],1.47 ± 0.05
same,pre-steady-state target cleavage rate,[2],0.0416 ± 0.0081
AGGACCUACAGCUUGCGAUAGUAUUUAGUUA,pre-steady-state target cleavage rate,[1],0.108 ± 0.026
UCCACGUACAGCUUGCAUAGUAUUUAGUAA,pre-steady-state target cleavage rate,[1],0.521 ± 0.032
same,pre-steady-state target cleavage rate,[2],0.0319 ± 0.0057
UCCUCCUUACAGCUUGCAUAGUAUUUAGUUA,pre-steady-state target cleavage rate,[1],1.3 ± 0.052
same,pre-steady-state target cleavage rate,[2],0.0583 ± 0.011
UCCUGGAUGUGCUAGCAUAGUAUAUAGUUA,pre-steady-state target cleavage rate,[1],0.0106 ± 0.0042
UCCACCUACAGCUUGCUUAGUAUUAAGUUA,pre-steady-state target cleavage rate,[1],0.31 ± 0.03
same,pre-steady-state target cleavage rate,[2],0.00763 ± 0.0016
UCCACCUACACCUUGCAUAGUAUUUACAAA,pre-steady-state target cleavage rate,[1],0.309 ± 0.053
same,pre-steady-state target cleavage rate,[2],0.00355 ± 0.0022
UGGACCUUCAGCUUGCAUAGUAUUUAGUUA,pre-steady-state target cleavage rate,[1],1.45 ± 0.067
same,pre-steady-state target cleavage rate,[2],0.069 ± 0.011
UGCACCUACAGCUUGGAUAGUAUUUAGUUA,pre-steady-state target cleavage rate,[1],1.18 ± 0.065
same,pre-steady-state target cleavage rate,[2],0.05 ± 0.008
UCCAGCUACACCUUGCAUAGUAUUUAGUUA,pre-steady-state target cleavage rate,[1],0.797 ± 0.034
same,pre-steady-state target cleavage rate,[2],0.0443 ± 0.0068
UGGACCUACAGCUUGCAUAGUAUUUAGCUUA,pre-steady-state target cleavage rate,[1],0.316 ± 0.023
same,pre-steady-state target cleavage rate,[2],0.0288 ± 0.0059
UGGACCUACAGCAUCCAUAGUAUUUAGUUA,pre-steady-state target cleavage rate,[1],0.102 ± 0.017
same,pre-steady-state target cleavage rate,[2],0.00273 ± 0.002
UCCUGCUACAGCUUGCUUAGUAUUUAGUUA,pre-steady-state target cleavage rate,[1],0.987 ± 0.056
same,pre-steady-state target cleavage rate,[2],0.0337 ± 0.008
UCGACCUACAGCUGCAUAGUAUUUAGUUA,pre-steady-state target cleavage rate,[1],1.3 ± 0.079
same,pre-steady-state target cleavage rate,[2],0.00665 ± 0.0025
UCCUGCUACAGCUUGCCUAGUAUUUAGUUA,pre-steady-state target cleavage rate,[1],0.886 ± 0.057
same,pre-steady-state target cleavage rate,[2],0.0207 ± 0.0037
UCGCCUACAGCUUGCAUAGUAUUUAGUUA,pre-steady-state target cleavage rate,[1],1.5 ± 0.066
same,pre-steady-state target cleavage rate,[2],0.0743 ± 0.014
UCGACCUACUGCUUGCAUAGUAUUUAGUAA,pre-steady-state target cleavage rate,[1],0.797 ± 0.036
same,pre-steady-state target cleavage rate,[2],0.0434 ± 0.0074
UCCUGGUACAGCUUGCAUAGUAUUAUGAAA,pre-steady-state target cleavage rate,[1],0.119 ± 0.037
UCCUCCUUCAGCUUGCUUAGUAUUUAGUUA,pre-steady-state target cleavage rate,[1],1.31 ± 0.054
same,pre-steady-state target cleavage rate,[2],0.0243 ± 0.0053
UCCACCUACAGCUUGCUUAGUAUAUAGUUA,pre-steady-state target cleavage rate,[1],0.357 ± 0.027
same,pre-steady-state target cleavage rate,[2],0.0111 ± 0.0025
AGGACCUACAGCUUGCAUAGUUUUUAGAUA,pre-steady-state target cleavage rate,[1],0.259 ± 0.034
same,pre-steady-state target cleavage rate,[2],0.0189 ± 0.0055
UGGUCCUACAGCUUGCUUAGUAUUUAGUUA,pre-steady-state target cleavage rate,[1],1.21 ± 0.035
same,pre-steady-state target cleavage rate,[2],0.0478 ± 0.0087
UCCUGGAUGUCCUUGCAUAGUAUAAUGUUA,pre-steady-state target cleavage rate,[1],0.0139 ± 0.0063
AGGACCUACAGUUUGCAUAGUAUUUAGUUA,pre-steady-state target cleavage rate,[1],1.25 ± 0.073
same,pre-steady-state target cleavage rate,[2],0.0653 ± 0.0093
UCCUGGUACUGCUUGCAAAGUAUUUAGUUA,pre-steady-state target cleavage rate,[1],0.46 ± 0.036
same,pre-steady-state target cleavage rate,[2],0.0221 ± 0.0052
UGGACCUACACCUUGCAUAGUAUUUUCAAA,pre-steady-state target cleavage rate,[1],0.327 ± 0.05
same,pre-steady-state target cleavage rate,[2],0.00389 ± 0.0023
UCCUCCUCCAGCUUGCAUAGUAUUUAGUUA,pre-steady-state target cleavage rate,[1],1.12 ± 0.027
same,pre-steady-state target cleavage rate,[2],0.0546 ± 0.0092
UCCUGGAUGUGCUUGCAUAGUAAUUUGUUA,pre-steady-state target cleavage rate,[1],0.0171 ± 0.0079
same,pre-steady-state target cleavage rate,[2],0.00536 ± 0.0029
UGGACCUACAGCUUGCAUAGUAUUUAGUGA,pre-steady-state target cleavage rate,[1],1.12 ± 0.064
same,pre-steady-state target cleavage rate,[2],0.0575 ± 0.011
UCCUGGAACACUUGCAUAGUAUUUAGUUA,pre-steady-state target cleavage rate,[1],0.596 ± 0.032
same,pre-steady-state target cleavage rate,[2],0.0132 ± 0.0044
AGGUCCUACAGCUUGCAUAGUAUUUAGUUA,pre-steady-state target cleavage rate,[1],1.43 ± 0.054
same,pre-steady-state target cleavage rate,[2],0.111 ± 0.019
UCGACUCUACAGCUUGCAUAGUAUUUAGUUA,pre-steady-state target cleavage rate,[1],1.48 ± 0.06
same,pre-steady-state target cleavage rate,[2],0.0579 ± 0.0096
UGGAGCUACAGCUUGCAUAGUAUUUAGUUA,pre-steady-state target cleavage rate,[1],1.25 ± 0.045
same,pre-steady-state target cleavage rate,[2],0.0783 ± 0.012
UCCUGGAUCAGCUUGCAUUGUUUUUAGUUA,pre-steady-state target cleavage rate,[1],0.0337 ± 0.0067
same,pre-steady-state target cleavage rate,[2],0.00759 ± 0.0022
UCGACCUACAGGUUGCAAAGUAUUUAGUUA,pre-steady-state target cleavage rate,[1],1.33 ± 0.054
same,pre-steady-state target cleavage rate,[2],0.0193 ± 0.0046
UCCACCUACAGCUUGUAUAGUAUUUAGUUA,pre-steady-state target cleavage rate,[1],1.18 ± 0.048
same,pre-steady-state target cleavage rate,[2],0.0524 ± 0.0091
UGGACCAACAGCUUGCUUAGUAUUUAGUUA,pre-steady-state target cleavage rate,[1],1.64 ± 0.092
same,pre-steady-state target cleavage rate,[2],0.0497 ± 0.01
UGGACCAACAGCUUGCAUACUAUUUAGUUA,pre-steady-state target cleavage rate,[1],0.419 ± 0.017
same,pre-steady-state target cleavage rate,[2],0.0377 ± 0.0075
UGGACCUACACGAUGCAUAGUAUUUAGAAA,pre-steady-state target cleavage rate,[1],0.122 ± 0.016
UCCUGGUACAGCUUGCAUAGUUAUUAGUUA,pre-steady-state target cleavage rate,[1],0.115 ± 0.018
same,pre-steady-state target cleavage rate,[2],0.018 ± 0.0051
